HCV inh: qHTS Assay for Inhibitors of Hepatitis C Virus (HCV); Huh7.5.1 HCVcc-Cre infection, luciferase reporter, 44 h; Potency, µM (titrated, usually from 41.8 µM), inactives show at the top dose activity change, negative = inhibition, actives largely listed as inhibitors; hit rate 3.4% among 340,000; AID 651820, 2012; active = well fitted inhibition curve with a large enough effect; inconclusive = small, poorly fitted or top-dose-only effect, or another doubt; inactive = no such curve, though single readings can be large or run the other way; also: potency is read from the fitted curve at half-maximal effect
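1,000 cells/well; 4 h culture; + compound; + HCVcc-Cre (~0.5 moi); 44 h; luciferase substrate, RT 15 min; read 15 sec.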
VACV Venus inh: qHTS for Stage-Specific Inhibitors of Vaccinia Orthopoxvirus: Venus Reporter Primary qHTS; Vaccinia virus Venus reporter expression, fluorescence; hit rate 0.46% among 330,000; Potency, µM (titrated, usually from 36.5 µM), without a hit: at the top dose activity change, negative = inhibition, actives largely listed as inhibitors; AID 720580, 2013; calls by dose curve; tested in A549 cells; also: potency is read from the fitted curve at half-maximal effect; nearly all actives have a fitted effect of over 30% in size
HCMV antiviral: qHTS Assay for inhibitors of the human cytomegalovirus (HCMV); activity change, negative = inhibition, % at 57.5 µM; AID 1259415, 2018; hit rate 4.5% among 410,000; HFF cells, HCMV-luciferase reporter, 72 h; stronger effect = lower value; in the data active = activity change below about -60%; inconclusive = no clear call, values can overlap the other calls; inactive = above about -39%
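Two compound doses tested in HFFs infected with HCMV-luciferase, MOI 1 PFU/cell, 72 h at 37C. Lysate luminescence read with OneGlo; data normalized against buffer-only and 10uM Salinomycin inhibitor controls.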
Vaccinia mCherry: qHTS for Stage-Specific Inhibitors of Vaccinia Orthopoxvirus: mCherry Reporter Primary qHTS. Vaccinia virus mCherry reporter infection, fluorescence. Potency, µM (series often up to 36.5 µM), inactives show top-dose activity change, negative = inhibition, hits mostly inhibitors. hit rate 0.63% among 310,000; calls by dose curve; tested in A549 cells; also: potency is read from the fitted curve at half-maximal effect; nearly all actives have a fitted effect of over 35% in size
FMDV antiviral: High Throughput Screening for Foot and Mouth Disease Virus Antivirals; FMDV antiviral cell-based qHTS; Potency, µM (series often up to 57.9 µM), inactives show at the highest dose activity change, negative = inhibition, most hits filed as inhibitors; hit rate 1.2% among 410,000; AID 1159524, 2015; calls by dose curve; tested in HEK293T cells; also: read-out not given here; potency is read from the fitted curve at half-maximal effect; nearly all actives have a fitted effect of over 45% in size
Active calls of the source: *; i = inactive; ? = inconclusive; / = not tested or not shown; [ ] = remark or other dose. Most compounds without a hit are left out; they make up all but 7.3% or so of the library. % is scaled to controls: 0 for no effect and ±100 for the full control effect.

SMILES	HCV inh	VACV Venus inh	HCMV antiviral	Vaccinia mCherry	FMDV antiviral
O=c1cc(Cl)c(-c2ccccc2)nn1Cc1ccc(Cl)cc1	3%	-19%	-64*	?	-14%
CCOc1ccc(S(=O)(=O)NCCC(=O)NC2CCC(C)CC2)cc1 (centres undefined)	-6%	-5%	-8	0%	5%
CSCCC(NC(=O)OCc1ccccc1)C(=O)NC(Cc1c[nH]c2ccccc12)C(=O)O (centres undefined)	/	/	15	/	/
CCC(=O)c1cn(CC(=O)Nc2ccccc2F)c2ccccc12	-27%	-21%	-15	-4%	-16%
N#CCC(=O)Nc1ccc(C(=O)Nc2cccc(S(N)(=O)=O)c2)cc1	-1%	11%	-3	-28%	-9%
Cc1c2c(cc3c1[nH]c1ccccc13)C=NCC2	10µM*	-28%	3	?	-6%
Cc1ccc(-c2cc(C(=O)NCCCN3CCOCC3)c3ccc(Cl)c(C)c3n2)cc1	?	/	-4	/	-27%
COc1ccc(C(C)C)cc1S(=O)(=O)NC1CCCC1	13%	/	3	/	15%
Cc1ccc(-c2nc3ncccc3o2)cc1NC(=O)c1ccc(-c2ccc(Cl)cc2)o1	/	-6%	-6	-4%	11%
COc1ccc(C(=O)NCCCNC(=O)c2cccnc2)cc1OC	1%	8%	-7	7%	-7%
O=C(c1cccc(F)c1)N1CCC[C@@]2(CCN(Cc3nccs3)C2)C1	/	/	/	/	-15%
COc1ccccc1CC1(C)C(=O)Nc2c(Cl)cccc21 (centres undefined)	/	-12%	-73*	i	-20%
Cc1ccc([N+](=O)[O-])cc1NC(=O)Nc1cccc(F)c1	?	?	-97*	-27%	28µM*
COc1ccccc1N1CCN(Cc2ccc(OC)c(OC)c2OC)CC1	-12%	/	54	/	-12%
CCCCOc1cccc(-c2nnc(NC(=O)CSc3ccc(C)cc3)s2)c1	13%	-4%	-86*	-13%	-11%
COc1ccccc1N1CCN(C(CNC(=O)c2ccc3c(c2)OCO3)c2cccnc2)CC1 (centres undefined)	11µM*	?	-15	-15%[1.46 µM]	-30%
Cc1cc(O)cc(C)c1NS(=O)(=O)c1ccc2ccccc2c1	-28%	/	-83*	/	-1%
CNC(=S)NCc1ccc2[nH]c3c(c2c1)CCCC3	-6%	/	-67*	/	2%
Cc1ccc(Cc2c(C3CCCCC3)nc3cc(C)c(Br)c(C)n23)cc1	/	-3%	-23	-10%	-15%
C=CCNC(=O)c1ccc2c(c1)S(=O)(=O)c1ccccc1C2=O	25µM*	-10%	3	?	-4%
CCCCCCN1C[C@H](O)[C@@H](n2cc(-c3ccc(F)cc3)nn2)C[C@@H]1c1ccc(Cl)cc1	/	?	2	?	?
CC(Oc1ccc(Cl)cc1Cl)c1nc(-c2ccc(NC(=O)c3ccco3)cc2)no1 (centres undefined)	?	/	-93*	/	-20%
O=C(Nc1ccc(N2CCOCC2)c(Cl)c1)c1ccc(Cl)cc1	10µM*	6%	?	-9%	?
CCOc1ccc2[nH]c(=O)c(CN(CCO)Cc3nnnn3CCc3ccccc3)cc2c1	-12%	/	21	/	-18%
COc1ccc2oc3cc(C)[n+]([O-])c(-c4ccc(Br)cc4)c3c2c1	?	-16%	-84*	-27%	32µM*
SMILES	HCV inh	VACV Venus inh	HCMV antiviral	Vaccinia mCherry	FMDV antiviral
O=C(Oc1nsnc1N1CCOCC1)N1CCCC1	1%	/	20	/	-8%
Cc1ccccc1C(=O)NC1CCN(CC(=O)N2CCCCC2C)CC1 (centres undefined)	?	-3%	1	3%	-7%
O=C(NNC(=S)NC(=O)c1ccccc1)c1ccc([N+](=O)[O-])cc1	-23%	/	22	/	-15%
O=C1NC(=S)N/C1=C/c1cccc([N+](=O)[O-])c1	4%	-3%	-22	-2%	-2%
Cc1ccc(NC(=O)Cc2nn(C)c(=O)c3ccccc23)cc1F	?	-4%	?	i	?
COC(=O)c1ccc(C(=O)Nc2ccc(F)cc2)cc1	7.1µM*	-9%	21	-16%	8%
COc1ccc(S(=O)(=O)Nc2ccc(S(=O)(=O)N3CCCCC3)cc2)cc1C	35µM*	/	5	/	96%
COc1cc(NC(=O)c2sc(C)nc2C)c(OC)cc1NC(=O)c1ccccc1	?	/	-9	/	-19%
CCC(=O)OC1(C(C)=O)CCC2C3CCC4=CC(=O)CCC4(C)C3CCC21C (centres undefined)	-16%	-22%	-11	-16%	-13%
O=[N+]([O-])c1ccc(SCc2c(F)cccc2Cl)nc1	-2%	-9%	-61*	-8%	-15%
CCn1c(=O)c2cc(C(=O)N(C)CC(OC)OC)sc2c2ccccc21	11µM*	/	-20	/	-11%
COc1ccc2c3c1OC1C(=O)CC[C@@]4(O)[C@@H](C2)N(C)CC[C@]314 (some centres undefined)	?	-11%	-80*	-24%	?
C=C(C)C(=O)OCC(O)COc1ccc(C(C)(C)c2ccc(OCC(O)COC(=O)C(=C)C)cc2)cc1 (centres undefined)	-1%	?	36	?	40µM*
C/C(N)=C(/C#N)C(=O)COC(=O)c1cc(-c2ccc(Br)cc2)nc2ccccc12	10µM*	?	8	?	-13%
CCCCCc1c(-c2cccc(Cl)c2)ncn1CCc1ccccc1OC	/	0%	-6	1%	-27%
Cc1ccc(S(=O)(=O)NCc2ccc(N3CCN(C(=O)OC(C)(C)C)CC3)cc2)cc1	?	-5%	-68*	-12%	28µM*
CC(C)C[C@H]1CNC(=O)C(=O)N1C[C@@H]1CCCN1C[C@H](Cc1ccccc1)N1C[C@H](Cc2ccccc2)N(CCc2ccccc2)C(=O)C1=O	/	-30%	-9	?	57%
COc1cc(OC)cc(-c2cc3ncccc3cn2)c1	11µM*	-13%	36	-11%	1%
CC1CCCN(c2ncnc3c2cnn3-c2ccc(Cl)cc2)C1 (centres undefined)	-2%	-5%	-98*	i	25µM*
COc1ccc(-c2nc3nc(C)cc(Nc4cccc(C(F)(F)F)c4)n3n2)cc1	/	-9%	-32	-1%	-2%
Cn1c(CNC(=O)CSc2nc(-c3ccccc3F)nc3cc(=O)[nH]n23)nc2ccccc21	/	11%	6	14%	-15%
COc1cc(=O)n2c(c1C(=O)N1CCc3ccccc3C1)CCN(Cc1ccc(CO)o1)CC2	/	-11%	/	-12%	3%
CC(=O)N(c1cc(C)ccc1C)c1ccccc1[N+](=O)[O-]	0%	-16%	-63*	-11%	-13%
Cc1c(/C=N\NC(=O)C2COc3ccccc3O2)c2ccccc2n1C (centres undefined)	?	?	-86*	-21%	-2%
O=C(NCC(c1cccnc1)N1CCN(c2ccccc2F)CC1)Oc1ccccc1 (centres undefined)	21%	-14%	-28	/	?
CCOC(=O)Cc1nnc2c(Nc3ccc(Cl)cc3)nc3nonc3n12	?	?	-74*	?	?
COCCNc1nc(NCCOc2ccccc2)c2sc(-c3ccccc3)cc2n1	/	-26%	-8	-27%	?
Cc1nonc1C(=O)N/N=C/c1ccc(O)cc1O	?	?	15	8.9µM*	28%
CC1CCCCC1NC(=O)NC(=O)CCl (centres undefined)	?	-10%	6	-14%	?
